Measured values taken from PubChem BioAssay (NCI).
This is part of a sample that, as a whole, favours compounds with a hit. Of some 79,000 tested, about 15% had one in any assay. Activity calls are given as the source filed them. Cut-off read from the data, not from the text of the source: active = growth inhibition above about 70%; inactive = the rest.

Test: NCI Yeast Anticancer Drug Screen. Data for the bub3 strain (AID 167)
Settings: S. cerevisiae bub3 mutant strain, at 50.0 µM, hits give high values
In short: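 Growth of a checkpoint-deficient yeast mutant is measured after compound exposure. Values represent inhibition relative to vehicle.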

SMILES | growth inhibition
O=C(O)c1ccccc1C(=O)Nc1ccc2ccccc2c1 | 7.55% (inactive)
O=[N+]([O-])c1ccc(N/N=C2\CCC3CC23)c([N+](=O)[O-])c1 (configuration not stated) | -0.55% (inactive)
CCOC(=O)c1c(C)[nH]c(-c2csc(N)n2)c1C | -9.35% (inactive)
Cc1cccc(C)c1C | -0.65% (inactive)
Cc1cc(N)c(N=Cc2ccccc2[N+](=O)[O-])cc1C | 24.8% (inactive)
CN(C)Cc1cccc(C(F)(F)F)c1C(O)c1ccccc1 (configuration not stated) | 7.7% (inactive)
Nc1ccc2cc(S(=O)(=O)O)cc(S(=O)(=O)O)c2c1 | -0.15% (inactive)
Nc1nc2c(nnn2-c2ccc(Cl)cc2)c(=O)[nH]1 | -0.5% (inactive)
C(=C\C1OCCO1)/c1ccccc1 | 18.1% (inactive)
COc1cccc2c1CCC1=CC(=O)CCC12C (configuration not stated) | 16.9% (inactive)
O=C(NC(=O)c1c(F)cccc1F)Nc1ccc(Cl)nc1 | 21.9% (inactive)
CC1=C/C(=N/Nc2ccc([N+](=O)[O-])cc2[N+](=O)[O-])CC(C)(C)C1 | 3.1% (inactive)
COC1(OC)CC2C(=O)N(Cc3ccccc3)C1C(S(=O)(=O)c1ccccc1)C2C(C)S(=O)(=O)c1ccccc1 (configuration not stated) | -26.7% (inactive)
CC(=O)N/C(=C\c1ccccc1)C(N)=O | 36% (inactive)
CCCn1cnc2c(SCC(=O)O)nc(N)nc21 | -22.1% (inactive)
c1ccc(-c2ccc3c4ccccc4ccn23)cc1 | 12.7% (inactive)
O=S(=O)(Nc1ncccn1)c1ccc(N=NSC2=NC=NC3=NC=NC32)cc1 (configuration not stated) | 0.05% (inactive)
